According to article PMC5540273 (PLoS ONE, 2017):

Experiments:
Conditions in all cases: concentration: 1 μM,replicates: in singlicate; n = 1
DYRK1B = test system: DYRK1B
DYRK2 = test system: DYRK2
EGFR = test system: EGFR
EIF2AK1 = test system: EIF2AK1
EPHA1 = test system: EPHA1
EPHA2 = test system: EPHA2
EPHA3 = test system: EPHA3
EPHA4 = test system: EPHA4
EPHA5 = test system: EPHA5
EPHA6 = test system: EPHA6
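Also: KINOMEscan kinase panel screen.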

## O=C(NCCNc1ccnc(NCc2ccc(F)cc2)n1)c1cc2ccccc2s1 [GSK1379944]
DYRK1B
  %Inh: 0%
DYRK2
  %Inh: 0%
EGFR
  %Inh: 23%
EIF2AK1
  %Inh: 0%
EPHA1
  %Inh: 10%
EPHA2
  %Inh: 17%
EPHA3
  %Inh: 0%
EPHA4
  %Inh: 22%
EPHA5
  %Inh: 0%
EPHA6
  %Inh: 19%

## CCn1c(-c2nonc2N)nc2c(C#CC(C)(C)O)nc(OCCN)cc21.Cl.Cl [GSK902056]
DYRK1B
  %Inh: 4%
DYRK2
  %Inh: 0%
EGFR
  %Inh: 24%
EIF2AK1
  %Inh: 8%
EPHA1
  %Inh: 19%
EPHA2
  %Inh: 19%
EPHA3
  %Inh: 21%
EPHA4
  %Inh: 15%
EPHA5
  %Inh: 0%
EPHA6
  %Inh: 11%

## Cl.Cl.NC[C@H](CC1CCCCC1)NC(=O)c1cc(Br)c(-c2ccnc3[nH]ccc23)s1 [GSK1581427]
DYRK1B
  %Inh: 71%
DYRK2
  %Inh: 67%
EGFR
  %Inh: 23%
EIF2AK1
  %Inh: 0%
EPHA1
  %Inh: 42%
EPHA2
  %Inh: 12%
EPHA3
  %Inh: 0%
EPHA4
  %Inh: 13%
EPHA5
  %Inh: 0%
EPHA6
  %Inh: 25%

## Cc1cc2cn[nH]c2cc1-c1cccc2c(N)c(C(N)=O)nnc12
DYRK1B
  %Inh: 0%
DYRK2
  %Inh: 23%
EGFR
  %Inh: 56%
EIF2AK1
  %Inh: 26%
EPHA1
  %Inh: 17%
EPHA2
  %Inh: 0%
EPHA3
  %Inh: 0%
EPHA4
  %Inh: 8%
EPHA5
  %Inh: 89%
EPHA6
  %Inh: 0%

## CN(C)CCOc1ccc(-c2cc(-c3c[nH]nc3-c3ccccn3)ccn2)cc1 [GW835314]
DYRK1B
  %Inh: 22%
DYRK2
  %Inh: 17%
EGFR
  %Inh: 28%
EIF2AK1
  %Inh: 93.7%
EPHA1
  %Inh: 18%
EPHA2
  %Inh: 10%
EPHA3
  %Inh: 18%
EPHA4
  %Inh: 90%
EPHA5
  %Inh: 5%
EPHA6
  %Inh: 84%

## Cc1ccc2c(-c3ccncc3)c(-c3ccc(F)cc3)nn2c1.Cl [GW461484]
DYRK1B
  %Inh: 4%
DYRK2
  %Inh: 9%
EGFR
  %Inh: 43%
EIF2AK1
  %Inh: 0%
EPHA1
  %Inh: 10%
EPHA2
  %Inh: 8%
EPHA3
  %Inh: 13%
EPHA4
  %Inh: 0%
EPHA5
  %Inh: 0%
EPHA6
  %Inh: 5%

## Nc1nc(Nc2ccccc2)cc(-c2ccc3c(N)n[nH]c3c2)n1 [GSK2225749]
DYRK1B
  %Inh: 19%
DYRK2
  %Inh: 88%
EGFR
  %Inh: 16%
EIF2AK1
  %Inh: 0%
EPHA1
  %Inh: 0%
EPHA2
  %Inh: 32%
EPHA3
  %Inh: 0%
EPHA4
  %Inh: 0%
EPHA5
  %Inh: 0%
EPHA6
  %Inh: 0%

## Cl.Oc1cc(-c2nc(-c3ccccc3)[nH]c2-c2ccncc2)ccc1Cl [SB-386023]
DYRK1B
  %Inh: 0%
DYRK2
  %Inh: 5%
EGFR
  %Inh: 20%
EIF2AK1
  %Inh: 0%
EPHA1
  %Inh: 59%
EPHA2
  %Inh: 0%
EPHA3
  %Inh: 5%
EPHA4
  %Inh: 0%
EPHA5
  %Inh: 23%
EPHA6
  %Inh: 36%

## CCN(CC)CCOc1ccc(Nc2ncc3cc(-c4c(Cl)cccc4Cl)c(=O)n(C)c3n2)cc1 [SB-601273]
DYRK1B
  %Inh: 14%
DYRK2
  %Inh: 11%
EIF2AK1
  %Inh: 96.9%
EPHA1
  %Inh: 100%
EPHA2
  %Inh: 100%
EPHA3
  %Inh: 96.6%
EPHA4
  %Inh: 100%
EPHA5
  %Inh: 99.8%
EPHA6
  %Inh: 97.9%

## NC(=O)c1cc(-c2ccccc2)cc2c(C3CCNCC3)c[nH]c12 [GSK301362]
DYRK1B
  %Inh: 45%
DYRK2
  %Inh: 23%
EGFR
  %Inh: 25%
EIF2AK1
  %Inh: 0%
EPHA1
  %Inh: 18%
EPHA2
  %Inh: 10%
EPHA3
  %Inh: 0%
EPHA4
  %Inh: 6%
EPHA5
  %Inh: 0%
EPHA6
  %Inh: 3%

## O=C(NCCCN1CCOC1=O)c1cnc(NCc2cc(Cl)ccc2Cl)nc1NC1CCCC1
DYRK1B
  %Inh: 21%
DYRK2
  %Inh: 0%
EGFR
  %Inh: 0%
EIF2AK1
  %Inh: 0%
EPHA1
  %Inh: 12%
EPHA2
  %Inh: 25%
EPHA3
  %Inh: 0%
EPHA4
  %Inh: 14%
EPHA5
  %Inh: 17%
EPHA6
  %Inh: 28%

## C=CC(=O)Nc1cc2c(Nc3ccc(F)c(Cl)c3)ncnc2cc1OCCCN1CCOCC1 [GW781483]
DYRK1B
  %Inh: 23%
DYRK2
  %Inh: 17%
EIF2AK1
  %Inh: 11%
EPHA1
  %Inh: 25%
EPHA2
  %Inh: 0%
EPHA3
  %Inh: 13%
EPHA4
  %Inh: 5%
EPHA5
  %Inh: 7%

## Cl.Cl.Nc1nc(-c2ccc3c(N)n[nH]c3c2)cc(N2CCCC(NC(=O)c3ccccc3)C2)n1 (stereo not shown) [GSK2286775]
DYRK1B
  %Inh: 18%
DYRK2
  %Inh: 80%
EGFR
  %Inh: 28%
EIF2AK1
  %Inh: 0%
EPHA1
  %Inh: 13%
EPHA2
  %Inh: 0%
EPHA3
  %Inh: 0%
EPHA4
  %Inh: 15%
EPHA5
  %Inh: 0%
EPHA6
  %Inh: 6%

## Cc1occc1-c1nc(N)c(OC[C@@H](N)Cc2c[nH]c3ccccc23)cc1-c1cc2c(C)n[nH]c2cn1 [GSK1660450]
DYRK1B
  %Inh: 91.6%
DYRK2
  %Inh: 92.1%
EGFR
  %Inh: 97.2%
EIF2AK1
  %Inh: 12%
EPHA1
  %Inh: 16%
EPHA2
  %Inh: 13%
EPHA3
  %Inh: 30%
EPHA4
  %Inh: 14%
EPHA5
  %Inh: 0%
EPHA6
  %Inh: 32%

## CC(C)N1C(=O)Cc2cc(Nc3ncc(C(F)(F)F)c(NCc4cccc(S(C)(=O)=O)c4)n3)ccc21
DYRK1B
  %Inh: 38%
DYRK2
  %Inh: 19%
EGFR
  %Inh: 0%
EIF2AK1
  %Inh: 0%
EPHA1
  %Inh: 4%
EPHA2
  %Inh: 0%
EPHA3
  %Inh: 9%
EPHA4
  %Inh: 1%
EPHA5
  %Inh: 3%
EPHA6
  %Inh: 3%

## Cc1n[nH]c2ccc(-c3cc(OC[C@@H](N)Cc4ccccc4)cnc3-c3ccoc3)cc12.O=C(O)C(F)(F)F.O=C(O)C(F)(F)F [GSK507358]
DYRK1B
  %Inh: 49%
DYRK2
  %Inh: 40%
EGFR
  %Inh: 87%
EIF2AK1
  %Inh: 0%
EPHA1
  %Inh: 5%
EPHA2
  %Inh: 0%
EPHA3
  %Inh: 43%
EPHA4
  %Inh: 0%
EPHA5
  %Inh: 0%
EPHA6
  %Inh: 4%

## C[C@@H](Oc1cc(-c2cnn(C3CCNCC3)c2)cnc1N)c1c(Cl)ccc(F)c1Cl
DYRK1B
  %Inh: 0%
DYRK2
  %Inh: 30%
EGFR
  %Inh: 0%
EIF2AK1
  %Inh: 14%
EPHA1
  %Inh: 93.5%
EPHA2
  %Inh: 82%
EPHA3
  %Inh: 37%
EPHA4
  %Inh: 49%
EPHA5
  %Inh: 51%
EPHA6
  %Inh: 90.2%

## CN(C)CC(O)COc1ccc(Nc2nccc(-c3cnn4nc(N5CCOCC5)ccc34)n2)cc1 (stereo not shown) [GW767488]
DYRK1B
  %Inh: 69%
DYRK2
  %Inh: 87%
EGFR
  %Inh: 17%
EIF2AK1
  %Inh: 42%
EPHA1
  %Inh: 34%
EPHA2
  %Inh: 0%
EPHA3
  %Inh: 9%
EPHA4
  %Inh: 8%
EPHA5
  %Inh: 9%
EPHA6
  %Inh: 0%

## COc1ccc(C[C@@H](CN)NC(=O)c2cc(Br)c(-c3ccnc4[nH]ccc34)s2)cc1.Cl.Cl [GSK1389063]
DYRK1B
  %Inh: 91.3%
DYRK2
  %Inh: 69%
EGFR
  %Inh: 37%
EIF2AK1
  %Inh: 7%
EPHA1
  %Inh: 52%
EPHA2
  %Inh: 17%
EPHA3
  %Inh: 44%
EPHA4
  %Inh: 25%
EPHA5
  %Inh: 0%
EPHA6
  %Inh: 33%

## Cc1cc(C(=O)Nc2ccc(Oc3ccc4nc(NC(=O)C5CC5)cn4n3)cc2)nn1-c1ccccc1
DYRK1B
  %Inh: 0%
DYRK2
  %Inh: 0%
EGFR
  %Inh: 0%
EIF2AK1
  %Inh: 0%
EPHA1
  %Inh: 45%
EPHA2
  %Inh: 29%
EPHA3
  %Inh: 0%
EPHA4
  %Inh: 48%
EPHA5
  %Inh: 6%
EPHA6
  %Inh: 46%

## C[C@@H]1CCN(C(=O)CC#N)C[C@@H]1N(C)c1ncnc2[nH]ccc12
DYRK1B
  %Inh: 0%
DYRK2
  %Inh: 0%
EIF2AK1
  %Inh: 6%
EPHA1
  %Inh: 6%
EPHA2
  %Inh: 0%
EPHA3
  %Inh: 0%
EPHA4
  %Inh: 0%
EPHA5
  %Inh: 0%
EPHA6
  %Inh: 0%

## CNC(=O)c1ccccc1Sc1ccc2c(/C=C/c3ccccn3)n[nH]c2c1
DYRK1B
  %Inh: 0%
DYRK2
  %Inh: 0%
EIF2AK1
  %Inh: 6%
EPHA1
  %Inh: 12%
EPHA2
  %Inh: 9%
EPHA3
  %Inh: 0%
EPHA4
  %Inh: 0%
EPHA5
  %Inh: 0%
EPHA6
  %Inh: 0%

## CCN(CC)CCCCNc1ncc2cc(-c3c(Cl)cccc3Cl)c(NC(=O)NC(C)(C)C)nc2n1
DYRK1B
  %Inh: 1%
DYRK2
  %Inh: 0%
EIF2AK1
  %Inh: 46%
EPHA1
  %Inh: 99.6%
EPHA2
  %Inh: 99.6%
EPHA3
  %Inh: 99.4%
EPHA4
  %Inh: 91.5%
EPHA5
  %Inh: 95.9%
EPHA6
  %Inh: 95.6%

## Cc1ccc(-n2nc(C(C)(C)C)cc2NC(=O)Nc2ccc(OCCN3CCOCC3)c3ccccc23)cc1 [GW839464]
DYRK1B
  %Inh: 100%
DYRK2
  %Inh: 14%
EGFR
  %Inh: 33%
EIF2AK1
  %Inh: 0%
EPHA1
  %Inh: 52%
EPHA4
  %Inh: 6%
EPHA5
  %Inh: 0%
EPHA6
  %Inh: 23%

## C[C@H]1Oc2cc(cnc2N)-c2c(nn(C)c2C#N)CN(C)C(=O)c2ccc(F)cc21
DYRK1B
  %Inh: 6%
DYRK2
  %Inh: 0%
EGFR
  %Inh: 9%
EIF2AK1
  %Inh: 0%
EPHA1
  %Inh: 53%
EPHA2
  %Inh: 48%
EPHA3
  %Inh: 0%
EPHA4
  %Inh: 1%
EPHA5
  %Inh: 24%
EPHA6
  %Inh: 33%

## CC(C)Nc1cc(-c2ccc3c(N)n[nH]c3c2)nc(N)n1 [GSK2221681]
DYRK1B
  %Inh: 14%
DYRK2
  %Inh: 87%
EGFR
  %Inh: 58%
EIF2AK1
  %Inh: 0%
EPHA1
  %Inh: 0%
EPHA2
  %Inh: 0%
EPHA3
  %Inh: 0%
EPHA4
  %Inh: 0%
EPHA5
  %Inh: 0%
EPHA6
  %Inh: 0%

## Cl.Cl.NC[C@H](Cc1ccc(C(F)(F)F)cc1)NC(=O)c1cc(Br)c(-c2ccnc3[nH]ccc23)s1 [GSK1487252]
DYRK1B
  %Inh: 41%
DYRK2
  %Inh: 33%
EGFR
  %Inh: 30%
EIF2AK1
  %Inh: 0%
EPHA1
  %Inh: 26%
EPHA2
  %Inh: 14%
EPHA3
  %Inh: 0%
EPHA4
  %Inh: 19%
EPHA5
  %Inh: 0%
EPHA6
  %Inh: 29%
